From PubChem
The list is not random: actives were taken first. Their share in the collection is about 7%.
ADAM10 inh: ADAM10 inhibition, QFRET primary screen | O14672 | recombinant ADAM10, EDANS/DABCYL FRET peptide cleavage, 3 h | inhibition, % at 7 µM | 370,000 tested, 0.62% active | AID 720582;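 active = inhibition above a per-campaign cutoff equal to the mean of compounds falling between control-based bounds plus 3 SD, cut at about 20% in these data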
ADAM17 inh: ADAM17 inhibition, QFRET primary screen. P78536. recombinant ADAM17, EDANS/DABCYL FRET peptide cleavage. inhibition, % at 6.95 µM. 370,000 tested, 0.83% active. AID 720648;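 active = inhibition above the mean of compounds lying between control limits plus 3 SD, set per campaign, cut at about 8.5% in these data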
AHR act: activators of human aryl hydrocarbon receptor | P35869 | AHR-responsive luciferase reporter cells, luminescence | activation, % at 5 µM | 320,000 tested, 2.5% active | AID 2796; in the data active = activation above about 47%
rCAG RNA binder: r(CAG) repeat RNA binding; 370,000 tested, 1.3% active; inhibition, % at 3 µM; TO-PRO-1 dye displacement fluorescence;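 active = inhibition above the plate cutoff, the mean of all test compounds on that plate plus 3 SD, cut at about 35% in these data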;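 also: higher means more dye released from RNA so lower well fluorescence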
GRIN3A LBD mod: NR3A (human) ligand-binding domain modulation. Tm shift relative to glycine control, % at 25 µM. NR3A LBD differential scanning fluorimetry, Tm shift; 0% = protein alone, 100% = glycine-bound protein. 340,000 tested, 2.5% active;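 active = melting temperature shift of at least 10% of the positive control shift, at one fixed dose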
KLK7 zymogen act: activators of human kallikrein-7 zymogen | 370,000 tested, 0.9% active | P49862 | AID 652039 | activation, % at 7 µM | purified proKLK7, EDANS-DABCYL substrate fluorescence; 100% is mature enzyme control, 0% vehicle;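 active = activation above the mean of all tested compounds plus 3 SD, computed per campaign excluding outliers beyond control limits, cut at about 13% in these data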
Target sequence (P49862 whole entry, looked up): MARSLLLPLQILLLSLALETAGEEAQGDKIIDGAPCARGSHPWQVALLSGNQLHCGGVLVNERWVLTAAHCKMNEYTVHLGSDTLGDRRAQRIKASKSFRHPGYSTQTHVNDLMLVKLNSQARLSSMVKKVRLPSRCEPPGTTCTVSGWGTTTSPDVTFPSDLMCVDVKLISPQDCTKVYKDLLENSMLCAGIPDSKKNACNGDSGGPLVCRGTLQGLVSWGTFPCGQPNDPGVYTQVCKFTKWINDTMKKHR
AHR act cf: human AHR activation, confirmation. shares compounds with AHR act. human cells, AHR-responsive luciferase reporter, luminescence. activation, % at 9 µM. 2,300 tested, 87% active. AID 2845; in the data active = activation above about 49%;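 also: HepG2 hepatoma cells carrying a DRE-driven firefly luciferase reporter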
PXR act counter: activates human PXR in AHR activator counter-screen; shares compounds with AHR act; cell-based PXR reporter, luciferase luminescence; activation, % at 11.6 µM; 2,300 tested, 88% active; in the data active = activation above about 11%;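 also: human hepatoma DPX-2 cells expressing full-length human PXR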
Numbers stand for hits; i = inactive; nt = not tested or not shown.

SMILES	ADAM10 inh	ADAM17 inh	AHR act	rCAG RNA binder	GRIN3A LBD mod	KLK7 zymogen act	AHR act cf	PXR act counter
Cc1ccc(NC(=S)c2nc3ccccc3s2)cc1	i	i	82	i	i	i	58	18
CC(=O)Nc1ccc(S(=O)(=O)Nc2nc3ccccc3nc2N2CCCC2)cc1	i	i	i	i	i	i	nt	nt
COc1ccc(-c2[nH]c(-c3ccc(C)cc3)nc2SCC(=O)NC2CCCC2)cc1	i	i	104	i	i	i	88	86
COc1cccc(CNC(=O)[C@H]2CCCN2C(=O)[C@H]2CCCN2C(=O)c2cccc(OC)c2)c1	i	i	nt	i	nt	i	nt	nt
CCCCN1CCN(C(=O)c2ccc(CNC(=O)c3cccc(Br)c3)cc2)CC1	i	i	nt	i	nt	i	nt	nt
CNC(=S)N/N=C/c1cn(CCOc2ccccc2OC)c2ccccc12	i	i	80	i	i	i	62	110
CCOC(=O)Cc1cc(-c2ccc(OC)cc2)nc2ccc3ccccc3c12	i	i	129	i	i	i	108	16
COc1ccc(NC(=O)OCCN2CCCC23CCC(c2ccccc2)CC3)cc1 (stereo not given)	i	i	nt	nt	nt	nt	nt	nt
OCC1OCOC2C(CO)OCOC12 (stereo not given)	i	i	nt	i	i	i	nt	nt
CCC(C(=O)Nc1ccccc1N1CCCC1)c1cccc(OC)c1 (stereo not given)	i	i	nt	i	nt	i	nt	nt
O=C(Nc1ccc(F)cc1)c1oc2ccccc2c1NC(=O)C1CCCC1	nt	nt	91.1	nt	13.1	nt	135.8	36.5
COc1ccccc1C(=O)C1CCCN(C(=O)CCn2cnnn2)C1 (stereo not given)	i	i	i	i	i	i	nt	nt
Cc1cccc(/C=N/n2c(-c3cc(-c4ccccc4)n[nH]3)n[nH]c2=S)c1	i	i	i	i	i	i	nt	nt
O=C1CSC(=S)N1c1ccc(F)cc1	nt	nt	i	nt	nt	nt	nt	nt
Cc1ccc2ncccc2c1NC(=S)NC(=O)c1ccccc1	i	i	86.1	i	i	i	125.5	37.0
CCCOc1ccc(Cc2nn3c(=O)/c(=C/c4ccco4)sc3nc2=O)cc1	i	i	i	i	i	i	nt	nt
O=C(NCCc1c[nH]c2ccccc12)OCc1cn(-c2ccc(F)cc2F)nn1	i	i	nt	i	nt	i	nt	nt
COc1cccc(C2=CC(=O)C[C@H](c3ccc4c(c3)OCO4)C2)c1OC	nt	nt	119.5	nt	i	nt	109.2	148.3
O=C(Nc1ccccc1)c1cnc(-c2ccccc2)nc1-c1ccccc1	i	i	90	i	i	i	93	47
COc1cccc(C2NC(=S)N(Cc3ccc(Br)cc3)C(C)=C2C(C)=O)c1 (stereo not given)	i	i	nt	i	nt	i	nt	nt
Cc1ccc(O)c(C(=O)c2cc(C#N)c(=O)n(-c3c(C)n(C)n(-c4ccccc4)c3=O)c2)c1	i	i	i	i	i	i	nt	nt
CCOc1ccccc1NC(=O)c1ccoc1C	i	i	80.9	i	i	i	88.8	12.9
NS(=O)(=O)c1ccc(NC(=O)COC(=O)Cc2c[nH]c3ccccc23)cc1	i	i	i	i	i	i	nt	nt
CCN(CC)c1ccc2cc(-c3nc4ccccc4[nH]3)c(=O)oc2c1	nt	nt	i	nt	i	nt	nt	nt
COC(=O)c1ccc2nc(C3CCCCC3)c(Cc3ccccc3OC)n2c1	i	i	nt	i	nt	i	nt	nt
SMILES	ADAM10 inh	ADAM17 inh	AHR act	rCAG RNA binder	GRIN3A LBD mod	KLK7 zymogen act	AHR act cf	PXR act counter
Cc1ccc([N+](=O)[O-])cc1NC(=O)c1ccc2c(c1)OCO2	i	i	115	i	i	i	100	25
O=C(Nc1ccc2c(c1)OCO2)c1ccccc1	i	i	100.8	i	i	i	52.4	24.2
O=C(NNc1nc2c(F)cc(F)cc2s1)C1COc2ccccc2O1 (stereo not given)	i	i	i	i	i	i	nt	nt
S=c1[nH]nc(-c2cc(-c3ccco3)[nH]n2)n1-c1ccccc1	i	i	88	i	i	i	96	18
COc1ccc(NC(=O)Cn2nc(C(F)(F)F)c3c2CCCC3)cc1OC	i	i	i	i	i	i	nt	nt
Cc1cc(C)n2nc(-c3ccc(Br)cc3)cc2n1	i	i	134	i	i	i	96	30
O=C(Nc1ccc2c(c1)OCO2)c1ccc(S(=O)(=O)NCC2CCCO2)cc1 (stereo not given)	i	i	84.4	i	i	i	i	20.9
CCOc1cc(OCC)cc(C(=O)N2CCC[C@@H]2C(=O)N2CCC[C@@H]2C(=O)NCc2cccc(OC)c2)c1	i	i	nt	i	nt	i	nt	nt
Cc1cc(C)c2sc(NC(=O)C3CC3)nc2c1	i	i	106.0	i	i	i	117.5	58.7
N#C/C(=C1/CCCCCN1)c1nc2ccccc2[nH]1	i	i	115	i	i	i	144	48
CCc1cccc2sc(NC(=O)C3CC3)nc12	i	i	91.0	i	12.3	i	118.6	12.9
Cc1cccc(C(=O)Nc2ccnc(-c3ccncc3)n2)c1	i	i	98.7	i	i	i	47.7	i
CCNC(=S)NNC(=O)c1cccs1	i	i	i	i	i	i	nt	nt
COc1ccccc1-c1cccc2c3c([nH]c12)[C@@H]1C[C@H]2[C@@H](CN1CC3)[C@H](C)ON2C	i	i	nt	i	nt	i	nt	nt
C=CCC12C=C(OC)C(=O)C(C1=O)C1c3ccccc3CC12 (stereo not given)	i	i	nt	i	nt	i	nt	nt
Clc1ccc2nc3c4ccccc4cnn3c2c1	i	i	105	i	i	i	90	i
CCSc1n[nH]c(=O)n1C	i	i	nt	i	nt	i	nt	nt
COCCCNC(=O)C[C@H]1C[C@@]2(C(=O)OC)C(=C[C@H](C(C)C)O[C@@H]2C2CC2)N(Cc2cccc3ccccc23)C1=O	i	i	nt	i	nt	i	nt	nt
O=C1c2cccc3cccc(c23)C(=O)N1CCN1CCN(C(=S)Nc2ccccc2)CC1	i	i	98	i	i	i	101	98
O=C1c2cccc3cccc(c23)C(=O)N1CCN1CCN(C(=S)Nc2ccc(Cl)cc2)CC1	i	i	97	i	i	i	110	65
Cc1cccc(Nc2nc(-c3ccc(F)cc3)cs2)n1	i	i	79.5	i	i	i	110.9	10.3
COC(=O)[C@]12C[C@H](CC(=O)NCCc3ccccc3OC)C(=O)N(Cc3ccc(Cl)cc3Cl)C1=C[C@H](C(C)C)O[C@@H]2C1CC1	i	i	nt	i	nt	i	nt	nt
Cc1ccc(C)c(NC(=S)c2ccccn2)c1	i	i	118	i	i	i	106	26
O=C1c2ccccc2NC(c2ccc3c(c2)OCO3)N1O (stereo not given)	i	i	122	i	i	i	133	25
O=C1CN(C(=O)C2CCCCC2)C=CN1CCc1ccccc1Br	i	i	nt	nt	nt	nt	nt	nt
Cc1ccc(Nc2nc(N)c([N+](=O)[O-])c(N3CCOCC3)n2)cc1C	i	i	119	i	i	i	83	21
Cc1cc(C(F)(F)F)n2ncc(-c3ccc(F)cc3)c2n1	i	i	88	i	i	i	120	23
Cc1[nH]n(C(N)=S)c(=O)c1N=Nc1ccc(Br)cc1	i	i	107.9	i	i	i	134.5	39.5
CC(C)C[C@H]1COc2cccc(N3CCCC3)c2S(=O)(=O)N1C	i	i	nt	i	nt	i	nt	nt
